Only some compounds are listed: those with a hit (about 8.2% of all), similar ones and a draw of the others.
ELG1 DNA repair – qHTS screen for small molecules that inhibit ELG1-dependent DNA repair in human embryonic kidney (HEK293T) cells expressing luciferase-tagged ELG1. Potency, µM (highest dose often 46.1 µM), without a hit: at the highest dose activity change, negative = inhibition, usual class: inhibitors. HEK293T ELG1-luciferase reporter, luminescence, 16 h; DNA damage induced by 5-fluorouridine. hit rate 2.3% among 330,000. AID 504467, 2011; also: % is scaled to controls: 0 for no effect and ±100 for the full control effect; nearly all actives have a fitted effect of over 55% in size
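Cells (2,000 per well) received 5-fluorouridine plus test compound or DMSO and were incubated 16 hr at 37 °C, 5% CO2. Luciferase activity was read by luminescence 30 min after ONE-Glo addition; signal suppression marked inhibition of damage-induced ELG1 function.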
MCF10A rereplic – A quantitative high throughput screen for small molecules that induce DNA re-replication in MCF 10a normal breast cells; MCF 10A DNA re-replication, Hoechst nuclear intensity, 48 h; Potency, µM (titrated, usually from 46.1 µM), without a hit: top-dose activity, positive = re-replication, most hits filed as activators; hit rate 2.9% among 350,000; also: % of control where 0% means no effect; nearly all actives have a fitted effect of over 50% in size
KB-V1 MDR tox – qHTS assay for MDR1-selective chemotherapeutics: Primary screen using the drug-selected MDR subline cells KB-V1; KB-V1 MDR cells viability, CellTiter-Glo, 72 h; Potency, µM (series often up to 46.1 µM), most hits filed as cytotoxic; hit rate 3.4% among 400,000; also: % is scaled to controls: 0 for no effect and ±100 for the full control effect; nearly all actives have a fitted effect of over 60% in size
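qHTS viability screen in drug-selected KB-V1 MDR cells: 72 h compound treatment at 37 degrees C, ATP luminescence end point.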
KB-3-1 tox – qHTS assay for MDR1-selective chemotherapeutics: Primary screen using the parental adenocarcinoma cell KB-3-1; KB-3-1 viability, CellTiter-Glo ATP luminescence, 72 h; Potency, µM (top dose mostly 46.1 µM), hits mostly cytotoxic; hit rate 1.4% among 400,000; AID 1347075, 2019; also: % is scaled to controls: 0 for no effect and ±100 for the full control effect; nearly all actives have a fitted effect of over 60% in size
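Parental KB-3-1 viability, qHTS format: 72 h compound exposure, 37 °C; CellTiter-Glo; media-only wells and DMSO plates as controls; concentration-effect fits on corrected data.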
SW480 rerep – A quantitative high throughput screen for small molecules that induce DNA re-replication in SW480 colon adenocarcinoma cells | SW480 DNA re-replication, Hoechst DNA content imaging, 48 h | Potency, µM (titrated, usually from 46.1 µM), for inactives: at the top dose re-replication activation, usual class: activators | hit rate 1.8% among 340,000 | AID 624297, 2012; also: % of control where 0% means no effect; nearly all actives have a fitted effect of over 55% in size
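Per well, 250 cells were exposed to pinned compound for 48 hr. Nuclear DNA was visualised with Hoechst (40 min, 37 C) and total object intensity recorded by fluorescence scanning.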
An asterisk follows results filed as active; i = inactive; u = inconclusive; x = not tested or not shown; ! = not confirmed by another sample; [ ] = another dose, or the depositor's remark. Calls follow the shape of the dose curve; as a rule, active = well fitted curve in the direction sought with a large enough effect; inconclusive = small, poorly fitted or top-dose-only effect, or another doubt; inactive = no such curve, though single readings can be large; an effect the other way counts as inactive or inconclusive. Potency is read from the fitted curve at half-maximal effect.

SMILES	ELG1 DNA repair	MCF10A rereplic	KB-V1 MDR tox	KB-3-1 tox	SW480 rerep
N#CC1=C(N)Oc2cc(O)ccc2C1c1ccccc1 (stereo not drawn)	-12.5%	u	18.4µM*	u	3.9%
COc1ccccc1N1CCN(C(=O)c2cc3c(C)nc4ccccc4c3o2)CC1	13µM*	22.1%	u	u	-0.5%
Cc1ccc(-c2c(C(=O)N(C)Cc3ccccc3)oc(=O)c3ccccc23)cc1	u	u	4.61µM*!	18.4µM*!	-3.6%
CN(C)CCNc1nc2sc3c(c2c(=O)n1Cc1ccccc1)CCCCC3	5.0%	18.4µM*	i	i	16.4%
CCn1c(/C=C/c2ccccc2[N+](=O)[O-])nc2ccccc2c1=O	u	14.9%	u	i	27.4%
CC(=O)c1ccc(NC(=O)C(C)n2nc(-c3ccccc3)ccc2=O)cc1 (stereo not drawn)	x	x	i	i	x
CCN(C(=O)CSc1ccc2ccccc2n1)C1CCCCC1	-26.5%	u	18.4µM*	u	2.6%
CC(C)CNS(=O)(=O)c1ccc(CCC(=O)NC2CCCC2)cc1	-1.7%	1.03µM*	i	i	-61.4%
O=c1cc(-c2ccc(OCc3ccccc3)cc2)oc2cc(OCc3ccccc3)cc(OCc3ccccc3)c12	9.2%	1.1%	i	i	0.5%
Nc1c2c(nc3sc4c(c13)CCCCC4)CCCCC2	u	u	8.2µM*	u	-10.3%
COC(=O)c1ccc(OCC2c3cc(OC)c(OC)cc3CCN2C(=O)Cc2ccc(OC)c(OC)c2)cc1 (stereo not drawn)	x	x	u	i	x
COc1ccc(CCNc2ccc(N3C(=O)CC(C)C3=O)cc2[N+](=O)[O-])cc1OC (stereo not drawn)	3.66µM*	0.1%	i	i	-6.1%
CCN1/C(=C\C(C)=O)Sc2ccc(OC)cc21	23.1µM*	26.9%	i	i	-15.4%
Cc1nc2ncnn2c(N2CCN(c3cccc(C(F)(F)F)c3)CC2)c1C	u	-3.6%	2.59µM*	20.6µM*	-1.2%
Cc1cc(Br)ccc1NC(=O)CSCc1c(C)noc1C	-5.0%	11.9%	i	i	6.6%
CCn1c(CNc2ccc(Cl)cc2)nnc1SCC(=O)OC1CCCCC1	-27.3%	12.6µM*	i	i	2.4%
Cc1c(C(=O)N2CCN(C(=O)c3ccccc3)CC2)oc2ccc(F)cc12	18.3µM*	33.7%	i	i	-20.0%
CCc1cccc2c(C(=S)N3CCCC3)c[nH]c12	15.4%	-1.6%	i	i	-14.5%
COc1ccc(CCNC(=O)c2ccc(N(C)S(=O)(=O)c3ccc(C)cc3)cc2)cc1OC	u	-4.1%	u	u	-2.7%
CC1Cc2ccccc2N1S(=O)(=O)c1cccc(C(=O)NCCCO)c1 (stereo not drawn)	-3.2%	3.7%	i	i	-14.1%
COc1ccc(C=C2NC(=O)NC2=O)cc1O	x	x	i	i	x
Cc1nc2c(-c3ccc(Cl)cc3)cnn2c(N)c1-c1ccc(F)cc1	u	-1.1%	i	i	16.9%
Cc1csc(NC(=O)c2cc(-c3ccccc3)nc3ccccc23)n1	u	u	2.31µM*	u	-47.3%
CCOc1ccc(CNC(=O)C2CCCN(S(=O)(=O)c3ccc4c(ccn4C)c3)C2)cc1 (stereo not drawn)	x	x	u	i	x
O=C(Cn1c2ccccc2c(=O)c2ccccc21)Nc1cccc(F)c1	4.3%	11.6µM*	i	i	18.4µM*
SMILES	ELG1 DNA repair	MCF10A rereplic	KB-V1 MDR tox	KB-3-1 tox	SW480 rerep
O=[N+]([O-])c1cccc(NC(=S)N2CCN(c3ccccn3)CC2)c1	0.0%	4.2%	i	i	-9.0%
CN1CCN(C(=O)CCN2C(=O)/C(=C/c3ccccc3Cl)SC2=S)CC1	-3.6%	5.8µM*	u	u	u
Cc1cccc(C)c1NC(=O)Cn1c(=O)c2cccn2c2ccccc21	-6.6%	-14.8%	i	i	-2.1%
O=C1C=C(c2ccc3[nH]ccc3c2)C[C@@H](c2ccc(Cl)cc2)C1	u	10.3µM*	i	i	23.2%
COC(=O)C(CC(C)C)N(Cc1cc(OC)cc(OC)c1)S(=O)(=O)c1ccccc1Br (stereo not drawn)	u	19.2%	i	i	20.6µM*
CCC(=O)Nc1cccc(-c2cnc3ccccc3n2)c1	u	-2.1%	u	i	-0.6%
COc1ccc(OCCCn2cc(/C=C3/C(=N)N4C=C(C)SC4=NC3=O)c3ccccc32)cc1	u	14.9%	10.3µM*	i	-7.4%
Cc1ccc2nc(-c3ccc(NC(=S)NCC(C)(C)CN(C)C)cc3)sc2c1	x	18.4µM*	u	i	u
O=C(/C=C\c1ccco1)Nc1cc([N+](=O)[O-])ccc1F	26.6%	u	1.16µM*	4.11µM*	0.581µM*
Cc1cc(C)c2cc(C)c3nnc(SCC(=O)NCc4ccc5c(c4)OCO5)n3c2c1	-17.1%	7.3%	2.31µM*	i	-3.8%
COc1ccc(OCCN(C)CC(=O)Nc2ccccc2SC)cc1	u	3.2%	u	i	-0.2%
Nc1c(C(=O)OCC(=O)Nc2ccc(Cl)cc2[N+](=O)[O-])[nH]c(=O)[nH]c1=O	-3.8%	23.1µM*	i	i	-2.0%
COc1ccc(-c2cc(C(=O)NCCc3ccc(OC)c(OC)c3)c3c(-c4ccc(F)cc4)[nH]nc3n2)cc1	x	x	i	i	x
Cc1ccccc1Oc1cc(NC(=O)CCCn2nc(C)c([N+](=O)[O-])c2C)cc([N+](=O)[O-])c1	u	1.8%	3.26µM*	i	23.1%
O=CNc1cc(-c2ccc(C(=O)NC3CC3)cc2)cn2c(-c3ccc(F)cc3)cnc12	x	x	u	i	x
Cc1csc(Sc2nc3c(c(=O)[nH]c(=O)n3C)n2CCCc2ccccc2)n1	4.3%	8.8%	4.11µM*	u	-15.1%
CC[C@]12c3[nH]c4cc(CCC(=O)N(C)C)ccc4c3CCN1C(=O)[C@@H](CC(=O)NCC13CC4CC(CC(C4)C1)C3)C[C@@H]2C(=O)N1CCN(C(=O)c2ccco2)CC1	29.5%	-8.9%	i	i	-1.3%
Cc1cccc(C)c1NC(=O)CN(CC(=O)O)CC(=O)O	x	0.6%	x	x	-5.6%
COc1cccc(-c2nnc(Nc3nc4c(F)cccc4s3)o2)c1	u	16.4µM*	i	i	7.4%
Cc1cc(C)c2cc(CN(CC3CCCO3)S(=O)(=O)c3ccc4c(c3)OCCO4)c(=O)[nH]c2c1 (stereo not drawn)	0.6%	-46.2%	16.4µM*	i	24.0%
CN1CCN(c2nc3cc(N4CCOCC4)ccc3s2)CC1	x	x	i	i	x
Cc1ccc(C2=NN(S(C)(=O)=O)C(c3ccc4nccnc4c3)C2)cc1 (stereo not drawn)	u	0.2%	i	i	0.3%
COc1ccc(OCC(=O)N2CCc3ccccc32)c([N+](=O)[O-])c1	x	x	i	i	x
